Source: PubChem BioAssay
T cruzi growth-1: blocks T. cruzi growth in NIH3T3 culture. T. cruzi beta-gal in NIH3T3, GalScreen luminescence, 90 h. inhibition, % at 8.34 µM. 77,000 tested, 5.9% active. AID 624255;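 active = mean inhibition above about 93%, with at least 55% of replicates each passing it, limit read from the data, passing the limit was not always enough; inconclusive = only one of those two conditions holds; inactive = neither condition holds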
Pf Dd2 growth: P. falciparum Dd2 growth inhibition | SYBR Green, 72 h; hits give low values | activity change, % at 10 µM | 94,000 tested, 2.3% active | AID 1159554; in the data active = activity change below about -80%; inconclusive = no clear call, values can overlap the other calls
C diff growth: C. difficile growth inhibition; Clostridium difficile clinical isolate growth, OD600, 24 h; hits give low values; growth activity, negative = inhibition, % at 16 µg/mL (by protocol); 86,000 tested, 0.25% active; AID 1259249;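 active = mean growth activity at or below -80% and every replicate also at or below -80%; inconclusive = mean at or below -80% but some replicate above -80%; inactive = mean growth activity above -80%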
T cruzi growth-2: inhibitors of T. cruzi proliferation; T. cruzi beta-gal in NIH3T3, GalScreen luminescence, 90 h; shares compounds with T cruzi growth-1; 5,600 tested, 72% active; AID 651739; inhibition, % at 8.35 µM;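 active = mean replicate inhibition above about 95% and at least 55% of replicates individually reaching it, limit read from the data; inconclusive = only one of the two criteria is met; inactive = neither criterion is met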
T cruzi growth-3: inhibitors of T. cruzi proliferation; shares compounds with T cruzi growth-1; inhibition, % at 2.09 µM; 5,600 tested, 21% active; AID 651740; T. cruzi beta-gal in NIH3T3, GalScreen luminescence, 90 h;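 active = mean inhibition above about 95%, with at least 55% of replicates also reaching it, limit read from the data; inconclusive = meets just one of the two conditions; inactive = meets neither condition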
NIH3T3 tox: cytotoxicity in mouse NIH/3T3 fibroblasts | shares compounds with T cruzi growth-1 | NIH/3T3 viability, CellTiter-Glo ATP luminescence, 90 h | cytotoxicity (signal decrease), % at 8.35 µM | 5,600 tested, 14% active;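 active = mean signal decrease across replicates above about 35% based on untreated-well scatter, with enough replicates individually passing, limit read from the data; inconclusive = no rule stated though some were filed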
3T3 cytotox 2: NIH/3T3 (mouse) viability loss. shares compounds with T cruzi growth-1. AID 651744. inhibition, % at 24.9 µM. 5,600 tested, 56% active. NIH/3T3 viability, CellTiter-Glo ATP luminescence, 90 h;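 active = mean loss of cell viability signal at or above a set limit, and enough replicates individually reaching it; inconclusive = meets only the mean limit or only the replicate share; inactive = meets neither condition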
Each line names hits and unclear results; the compound was inactive in the other large screens (follow-up assays come after a bar, where shown); ! = repeats disagree. Rows were chosen to be rich in hits. Some 6.7% of all compounds tested hit in one or more screens of this group.

CO[C@H]1CN(C)C(=O)c2ccc(NS(=O)(=O)c3ccc(C)cc3)cc2OC[C@H](C)N(Cc2nccs2)C[C@@H]1C	none (no result: T cruzi growth-1)
COc1ccc(S(=O)(=O)N(C)C[C@@H]2OCCCC[C@@H](C)Oc3ccc(NC(=O)Nc4ccccc4)cc3C(=O)N([C@@H](C)CO)C[C@H]2C)cc1	T cruzi growth-1 inconclusive | T cruzi growth-2 111 | T cruzi growth-3 inactive | NIH3T3 tox inactive | 3T3 cytotox 2 inactive
COc1ccc(S(=O)(=O)Nc2ccc3c(c2)CC(=O)N([C@@H](C)CO)C[C@@H](C)[C@@H](CN(C)Cc2ccccc2)O3)cc1	none
O=C(c1ccccn1)N1CC2(C1)[C@@H](c1ccccc1)[C@H](CO)N2Cc1ccc(Cl)cc1	Pf Dd2 growth inconclusive (no result: T cruzi growth-1)
CCC(=O)N(C)C[C@@H]1Oc2cc(-c3cncnc3)ccc2S(=O)(=O)N([C@@H](C)CO)C[C@@H]1C	none
COc1ccc2c3c(n(C)c2c1)[C@H](CO)N(CC1CC1)CC31CCN(C(=O)Nc2ccccc2)CC1	none (no result: T cruzi growth-1)
O=C(Nc1ccccc1F)N1CC(=O)N2[C@H](CO)[C@H](c3ccc(C#Cc4ccc(F)cc4)cc3)[C@H]2C1	none (no result: T cruzi growth-1)
Cc1noc(C)c1NC(=O)Nc1cccc2c1O[C@@H](CN(C)C)[C@@H](C)CN([C@@H](C)CO)C2=O	none (no result: T cruzi growth-1)
COC(=O)C[C@H]1CC[C@H]2[C@@H](COc3ccc(NC(=O)NCc4ccccc4)cc3C(=O)N2C)O1	none (no result: T cruzi growth-1)
CC(C)CC#Cc1ccc2c(c1)O[C@@H](CN(C)S(=O)(=O)c1cccc(F)c1)[C@@H](C)CN([C@@H](C)CO)S2(=O)=O	T cruzi growth-1 121 | T cruzi growth-2 inactive | T cruzi growth-3 112 | NIH3T3 tox inactive | 3T3 cytotox 2 105
C[C@@H]1CN([C@@H](C)CO)C(=O)c2cc(-c3ccc(C#N)cc3)cnc2O[C@H]1CN(C)Cc1cncnc1	none (no result: T cruzi growth-1)
COc1ccc(S(=O)(=O)N(C)C[C@@H]2OCCCC[C@H](C)Oc3ccc(NC(=O)Nc4ccccc4)cc3C(=O)N([C@@H](C)CO)C[C@@H]2C)cc1	T cruzi growth-1 inconclusive, Pf Dd2 growth -86 | T cruzi growth-2 105 | T cruzi growth-3 inactive | NIH3T3 tox inactive | 3T3 cytotox 2 inactive
Cc1cccc(-c2ccc(C3[C@@H]4CN(Cc5ccccc5)C[C@H]3N4)cc2)c1 (stereo partly specified)	none (no result: T cruzi growth-1)
O=C(C[C@H]1CC[C@@H]2[C@H](COC[C@H](O)CN2Cc2ccccc2)O1)NCc1ccccc1Cl	none (no result: C diff growth)
C[C@@H]1CN([C@H](C)CO)C(=O)c2cc(NC(=O)Nc3ccc(C(F)(F)F)cc3)ccc2O[C@@H](C)CCCCO[C@@H]1CN(C)S(=O)(=O)c1ccc(F)cc1	none (no result: C diff growth)
COc1ccc(S(=O)(=O)N(C)C[C@@H]2OCCCC[C@@H](C)Oc3ccc(NS(=O)(=O)c4ccccc4)cc3C(=O)N([C@H](C)CO)C[C@H]2C)cc1	T cruzi growth-1 106 (no result: Pf Dd2 growth) | T cruzi growth-2 109 | T cruzi growth-3 inactive | NIH3T3 tox inactive | 3T3 cytotox 2 inactive
C[C@H]1CCCCO[C@H](CN(C)S(=O)(=O)c2ccc(Cl)cc2)[C@@H](C)CN([C@@H](C)CO)C(=O)c2cc(NC(=O)Nc3ccc(C(F)(F)F)cc3)ccc2O1	none
C[C@H](CO)N1C[C@H](C)[C@H](CN(C)C(=O)Nc2cccc3ccccc23)Oc2ncc(-c3cccc(F)c3)cc2C1=O	none (no result: T cruzi growth-1)
COc1ccc(NC(=O)Nc2ccc3c(c2)C(=O)N([C@H](C)CO)C[C@H](C)[C@H](CN(C)Cc2ccc(Cl)c(Cl)c2)OCCCC[C@H](C)O3)cc1	T cruzi growth-1 126 | T cruzi growth-2 95 | T cruzi growth-3 114 | NIH3T3 tox inactive | 3T3 cytotox 2 inactive
CC(=O)N(C)C[C@@H]1Oc2cc(C#CCN(C)C)ccc2S(=O)(=O)N([C@H](C)CO)C[C@H]1C	none
CCCc1cn(CC[C@H]2CC[C@@H](NC(=O)Nc3ccccc3F)[C@@H](CO)O2)nn1	none (no result: C diff growth)
CN(C)CC(=O)N1[C@H](CO)[C@@H](c2ccccc2)C12CN(Cc1cc(F)ccc1F)C2	none (no result: T cruzi growth-1)
CCCNC(=O)[C@@H]1[C@@H](CO)[C@@H]2Cn3c(ccc(-c4cccc(F)c4)c3=O)[C@H]1N2C(=O)c1ccccn1	T cruzi growth-1 103 | T cruzi growth-2 inconclusive | T cruzi growth-3 inactive | NIH3T3 tox inactive | 3T3 cytotox 2 inactive
C[C@@H]1CCCCO[C@@H](CN(C)C(=O)Cc2ccccc2)[C@@H](C)CN([C@@H](C)CO)C(=O)c2cc(NC(=O)C3CCCCC3)ccc2O1	none
CCCC#Cc1ccc2c(c1)O[C@@H](CN(C)C(=O)c1cnccn1)[C@H](C)CN([C@@H](C)CO)S2(=O)=O	none
O=C([C@@H]1[C@@H](CO)[C@@H]2Cn3c(cccc3=O)[C@H]1N2Cc1ccccc1)N1CCCCC1	none (no result: Pf Dd2 growth)
N#C[C@@H]1[C@@H](c2ccc(C#Cc3cccc(F)c3)cc2)[C@H](CO)N1C(=O)C1CCCC1	T cruzi growth-1 97 | T cruzi growth-2 100 | T cruzi growth-3 101 | NIH3T3 tox inactive | 3T3 cytotox 2 79
COc1ccc(CN(C)C[C@H]2OCCCC[C@H](C)Oc3ccc(NC(=O)CCC(F)(F)F)cc3C(=O)N([C@H](C)CO)C[C@@H]2C)cc1	none
C[C@H]1CN([C@@H](C)CO)C(=O)c2cc(/C=C/c3ccccc3)cnc2O[C@H]1CN(C)C(=O)CN1CCOCC1	none (no result: T cruzi growth-1, C diff growth)
OC[C@H]1[C@H](c2ccc(C#Cc3ccccc3)cc2)[C@H]2CN(Cc3cncnc3)CCCCN21	T cruzi growth-1 104.2 | T cruzi growth-2 107.5 | T cruzi growth-3 inactive | NIH3T3 tox inactive | 3T3 cytotox 2 103.3
O=C(CN1CCOCC1)N1CC[C@@H]2[C@H]1c1cc(-c3ccccc3)ccc1N[C@@H]2CO	T cruzi growth-1 inconclusive | T cruzi growth-2 98 | T cruzi growth-3 inactive | NIH3T3 tox inactive | 3T3 cytotox 2 inactive
CCC(=O)N1[C@H](CO)[C@@H](c2ccccc2)C12CN(CC1CCOCC1)C2	none (no result: T cruzi growth-1)
Cc1ccc(S(=O)(=O)Nc2ccc3c(c2)C(=O)N([C@H](C)CO)C[C@@H](C)[C@H](CN(C)C)OCCCC[C@@H](C)O3)cc1	none
N#Cc1cccc(-c2ccc3c(c2)[C@H]2[C@H](CCN2C(=O)c2ccncc2)[C@H](CO)N3)c1	T cruzi growth-1 118, Pf Dd2 growth -80 | T cruzi growth-2 inactive | T cruzi growth-3 inactive | NIH3T3 tox inactive | 3T3 cytotox 2 inactive
N#C[C@@H]1[C@@H](c2ccc(C#CC3CCCCC3)cc2)[C@H](CO)N1C(=O)Cc1ccccn1	none
C[C@@H]1CN([C@@H](C)CO)C(=O)c2cc(NC(=O)Nc3ccc(F)cc3)ccc2O[C@@H](C)CCCCO[C@H]1CN(C)Cc1ccc2c(c1)OCO2	none
C[C@H]1CCCCO[C@H](CN(C)C(=O)Nc2ccc(C(F)(F)F)cc2)[C@@H](C)CN([C@@H](C)CO)C(=O)c2cc(NC(=O)Cc3ccccc3)ccc2O1	T cruzi growth-1 inconclusive, Pf Dd2 growth -89.1 | T cruzi growth-2 101.1 | T cruzi growth-3 113.1 | NIH3T3 tox inactive | 3T3 cytotox 2 inactive
Cc1ccc(S(=O)(=O)N2CC[C@@H]3[C@@H](CO)N(C)c4ccc(-c5cccc(C#N)c5)cc4[C@@H]32)cc1	none
C[C@@H]1CN([C@H](C)CO)C(=O)c2cc(C3=CCCC3)cnc2O[C@@H]1CN(C)C(=O)c1ccncc1	none
C[C@@H]1CN([C@H](C)CO)C(=O)Cc2cc(NC(=O)Nc3ccc(F)cc3)ccc2O[C@@H]1CN(C)Cc1ccccc1	none
